According to PubChem BioAssay (EPA / NIEHS):
Calls of active or inactive are those of the source. How the source made its calls: active means hit-call score of the fitted dose curve at least 0.9, where 1 is the maximum; inactive means score below 0.9.

target: CCAAT/enhancer-binding protein beta (Homo sapiens) (UniProt P17676); experiment: ATG_C_EBP_CIS: Attagene CIS-FACTORIAL HepG2 Assay for human CCAAT/Enhancer Binding Protein (C/EBP) beta (AID 2282927); conditions: HepG2 Attagene cis-factorial transcription factor reporter; actives raise or lower the signal
Sequence (P17676 whole entry, looked up): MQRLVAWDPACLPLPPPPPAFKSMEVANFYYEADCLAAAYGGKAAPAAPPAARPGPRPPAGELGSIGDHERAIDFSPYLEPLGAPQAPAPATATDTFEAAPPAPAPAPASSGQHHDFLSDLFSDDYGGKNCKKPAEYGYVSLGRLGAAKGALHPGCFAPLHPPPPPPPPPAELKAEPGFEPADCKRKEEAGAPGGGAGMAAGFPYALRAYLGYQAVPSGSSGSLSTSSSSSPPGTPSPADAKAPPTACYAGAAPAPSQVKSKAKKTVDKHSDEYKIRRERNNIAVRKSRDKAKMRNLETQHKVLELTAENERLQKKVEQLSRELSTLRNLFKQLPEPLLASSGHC
Description: ATG_CIS is a cell-based, multiplexed-readout assay that uses HepG2, a human liver cell line, with measurements taken at 24 hours after chemical dosing in a 24-well plate.ATG_C_EBP_CIS is one of 52 assay component(s) measured or calculated from the ATG_CIS assay. It is designed to make measurements of mRNA induction, a form of inducible reporter, as detected with fluorescence intensity signals by Reverse transcription polymerase chain reaction (RT-PCR) and Capillary electrophoresis technology.Data from the assay component ATG_C_EBP_CIS was analyzed into 1 assay endpoint. This assay endpoint, ATG_C_EBP_CIS, was analyzed with bidirectional fitting relative to DMSO as the negative control and baseline of activity. Using a type of inducible reporter, measures of mRNA for gain or loss-of-signal activity can be used to understand the reporter gene at the transcription factor-level as they relate to the gene CEBPB. Furthermore, this assay endpoint can be referred to as a primary readout, because this assay has produced multiple assay endpoints where this one serves a reporter gene function. To generalize the intended target to other relatable targets, this assay endpoint is annotated to the dna binding intended target family, where the subfamily is basic leucine zipper.
Human liver HepG2 cells are transiently transfected with multiple reporter transcription units (MRTUs) in 6-well plates using FuGene 6 reagent (Roche; 3 ml FuGene/1 mg DNA). The MRTU constructs are regulated by a cis-regulating element (promoter). […] A major difference between the CIS and TRANS system is that in CIS activities of endogenous TFs are measured, whereas the TRANS assay evaluates changes in activities of exogenous, chimeric NR-Gal4 proteins. […] At the end of 24 hour incubation, total RNA was isolated using TriZol reagent (Invitrogen). The isolated RNA is then reverse-transcribed using oligo(dT) primer and Mo-MLV reverse transcriptase (Invitrogen) with DNAse I (Ambion) treatment for 30 min. The one-tenth of the produced cDNA was amplified by PCR using Taq DNA polymerase (Invitrogen) and two reporter sequence-specific primers. The PCR products were fluorescently labeled by primer extension with 6-arboxyfluorescein (6-FAM) 5'-labeled reporter sequence-specific primer (2 min at 95 C, 20 s at 68 C and 10 min at 72 C) and these products were digested with 5U of HpaI (New England Biolabs) for 2h at 37 C. The fragments were purified using Qiaquick PCR columns (Qiagen), analyzed on an ABI 3130xL genetic analyzer (Applied Biosystems) with peak positions identified by using a set of X-rhodamine (ROX)-labeled MapMarker1000 molecular weight standards (BioVentures). The raw capillary electrophoresis data was processed using Attagraph software (Attagene).

| SMILES | outcome | AC50 |
| --- | --- | --- |
| N#Cc1ccc(CC(=O)c2cccc(C(F)(F)F)c2)cc1 | inactive |  |
| CC1(C)CCC[C@]2(C)[C@H]3CCO[C@]3(C)CC[C@@H]12 | inactive |  |
| CCOCCOCCOCC | inactive |  |
| COCCc1ccc(OCC(O)CNC(C)C)cc1 (stereo not given) | inactive |  |
| C=C(C)[C@@H]1CC=C(C)C(=O)C1 | inactive |  |
| CCN(CCN)c1cccc(C)c1 | inactive |  |
| CCC(C)S (stereo not given) | inactive |  |
| Nc1ccc(N)c2c1C(=O)c1ccccc1C2=O |  | 11.3 µM (active) |
| N#Cc1cscn1 | inactive |  |
| CCCCOCC | inactive |  |
| CC(C)=CCCC(C)CC(=O)O (stereo not given) | inactive |  |
| O=C(O)c1cccnc1C(=O)O | inactive |  |
| CCCCCCCCCC(C)C=O (stereo not given) | inactive |  |
| CCCCC(CC)COC(C)=O (stereo not given) | inactive |  |
| CC(O)C1CCCCC1 (stereo not given) | inactive |  |
| CCc1ccc(O)cc1 | inactive |  |
| CC(C)(N=C=O)c1cccc(C(C)(C)N=C=O)c1 | inactive |  |
| CCOC(=O)COC(=O)c1cc(Oc2ccc(C(F)(F)F)cc2Cl)ccc1[N+](=O)[O-] | inactive |  |
| Cc1ccc(N)c(S(=O)(=O)O)c1 | inactive |  |
| OC[C@H]1O[C@@H](Oc2ccc(O)cc2)[C@H](O)[C@@H](O)[C@@H]1O | inactive |  |

| SMILES | outcome | AC50 |
| --- | --- | --- |
| CCOC(=O)C(C#N)=C(c1ccccc1)c1ccccc1 | inactive |  |
| COc1ccc(CCC(C)=O)cc1 | inactive |  |
| CCOC(=O)CCc1ccccc1 | inactive |  |
| Clc1ccc(C(c2ccccc2Cl)C(Cl)Cl)cc1 (stereo not given) | inactive |  |
| CCCCCCCCCCCCCC(=O)OCC(O)CO (stereo not given) | inactive |  |
| CCCC(C)C(O)CC (stereo not given) | inactive |  |
| CCCCSCCCC | inactive |  |
| CS(=O)(=O)c1ccc(Cl)cc1 | inactive |  |
| CCCC(=O)c1ccccc1 | inactive |  |
| O=C(Nc1ccc2c(c1)Cc1ccccc1-2)C(F)(F)F | inactive |  |
| O=C(c1ccccc1)C(O)c1ccccc1 (stereo not given) | inactive |  |
| FC(F)(F)COCC(F)(F)F | inactive |  |
| CC(=O)C1(C)CC2=C(CCCC2(C)C)CC1C (stereo not given) | inactive |  |
| CCN(CCC#N)c1ccc(N=Nc2ccc([N+](=O)[O-])cc2)cc1 | inactive |  |
| COc1ccccc1[N+](=O)[O-] | inactive |  |
| CC(=O)O[C@@H]1CC2CCC1(C)C2(C)C (stereo not given in full) | inactive |  |
| CC(C)CC(C)CC(O)CC(C)C (stereo not given) | inactive |  |
| CC1=C(Br)C(=O)C(Br)=C/C1=C(/c1ccccc1S(=O)(=O)O)c1cc(Br)c(O)c(Br)c1C | inactive |  |
| O=C(O)CCCCCCCCCCCC(=O)O | inactive |  |
| O=C1NC2NC(=O)NC2N1 (stereo not given) | inactive |  |
